Source: PubChem BioAssay (Tox21)
Records with an inconclusive call do not appear. Calls of active or inactive are those of the source. Unless noted, calls follow the shape of the full dose curve.

How the values were obtained:
[1] = Nuclear factor erythroid 2-related factor 2/antioxidant responsive element (Nrf2/ARE) small molecule agonists: qHTS cell viability counter screen in human keratinocytes (AID 1919968; active = well fitted curve in the direction sought with a large enough effect in the repeat runs; an effect the other way counts as inactive or inconclusive; also: nearly all actives have a fitted effect of over 55% in size)
How it was run: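 Stably transfected HaCaT (KeratinoSens), 1,500/well. Test agents in DMSO were applied for 23 h, 37 C/5% CO2. CellTiter-Fluor was incubated 1 h before the fluorescence read.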

[2] = Nuclear factor erythroid 2-related factor 2/antioxidant responsive element (Nrf2/ARE) small molecule agonists: luciferase reporter gene qHTS assay in human keratinocytes (AID 1919969); also: nearly all actives have a fitted effect of over 35% in size
[3] = target: Gonadotropin-releasing hormone receptor (Homo sapiens) (UniProt P30968); assay: Human gonadotropin-releasing hormone receptor (GnRHR) small molecule agonists, calcium flux assay in GnRHR-HEK293 cells (AID 1920063); also: nearly all actives have a fitted effect of over 35% in size
Sequence of Gonadotropin-releasing hormone receptor (Homo sapiens) (P30968 whole entry, looked up): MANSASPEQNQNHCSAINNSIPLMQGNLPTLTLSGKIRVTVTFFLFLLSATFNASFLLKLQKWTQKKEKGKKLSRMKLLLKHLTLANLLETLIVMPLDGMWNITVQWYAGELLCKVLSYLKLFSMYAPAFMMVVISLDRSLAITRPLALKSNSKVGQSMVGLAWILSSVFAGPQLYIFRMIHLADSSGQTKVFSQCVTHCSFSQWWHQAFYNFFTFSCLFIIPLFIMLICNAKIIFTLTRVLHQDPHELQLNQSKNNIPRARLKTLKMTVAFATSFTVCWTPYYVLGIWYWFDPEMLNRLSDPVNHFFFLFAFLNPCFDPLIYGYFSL
How it was run: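 Stable human GnRHR HEK293 line. 18 h plating, then calcium dye for 1 h at 37 C. Agonist-mode compound addition from DMSO stocks; fluorescence monitored 3 min.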

[4] = target: KiSS-1 receptor (Homo sapiens) (UniProt Q969F8); assay: Human kisspeptin (KISS1R) small molecule agonists, calcium flux assay in KISS1R-HEK293 cells (AID 1920064; active = well fitted curve in the direction sought with a large enough effect in the repeat runs; an effect the other way counts as inactive or inconclusive)
Sequence of KiSS-1 receptor (Homo sapiens) (Q969F8 whole entry, looked up): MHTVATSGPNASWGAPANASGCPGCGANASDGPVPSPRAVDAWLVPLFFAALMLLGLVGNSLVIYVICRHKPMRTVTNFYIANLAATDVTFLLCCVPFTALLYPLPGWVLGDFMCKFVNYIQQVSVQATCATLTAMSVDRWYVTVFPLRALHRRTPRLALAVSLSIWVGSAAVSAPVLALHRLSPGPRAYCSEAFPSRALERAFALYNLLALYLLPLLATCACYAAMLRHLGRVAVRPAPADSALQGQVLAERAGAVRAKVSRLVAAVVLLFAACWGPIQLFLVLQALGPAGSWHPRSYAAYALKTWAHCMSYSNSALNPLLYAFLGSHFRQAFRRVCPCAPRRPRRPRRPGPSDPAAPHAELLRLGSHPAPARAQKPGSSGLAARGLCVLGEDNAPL
How it was run: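 After overnight (18 h) culture at 37 C/5% CO2, human KISS1R-HEK293 cells received calcium dye for 1 h, then test compound; emission at 540 nm (excitation 480 nm) was tracked for 3 min.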

[5] = G protein-coupled receptor (GPCR) small molecule agonists, calcium flux assay: HEK293 wild type cell line counter screen (AID 1920065)
How it was run: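 Following 18 h incubation at 37 C/5% CO2, plates got calcium dye for 1 h; compounds, ATP or DMSO were then pinned in and fluorescence followed kinetically (480/540 nm).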

[6] = p53 small molecule agonists, cell-based qHTS assay with human liver microsomes: qHTS cell viability counter screen (AID 1963579); also: nearly all actives have a fitted effect of over 45% in size
How it was run: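 Viability of p53RE-bla cells is measured as CellTiter-Glo luminescence following a 16 h, 37 C incubation with compound, liver microsomes from human donors and NADPH.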

[7] = p53 small molecule agonists, cell-based qHTS assay: qHTS cell viability counter screen (AID 1963581); also: nearly all actives have a fitted effect of over 45% in size
How it was run: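 qHTS counter screen: 16 h compound exposure at 37 C of p53RE-bla HCT-116 cells (4,000 per well, seeded 5 h prior), cell viability by ATP luminescence.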

[8] = target: 5-hydroxytryptamine receptor 2A (Homo sapiens) (UniProt P28223); assay: 5-hydroxytryptamine receptor 2A (HTR2A) small molecule antagonists, cell-based qHTS assay (AID 1963586); also: nearly all actives have a fitted effect of over 45% in size
Sequence of 5-hydroxytryptamine receptor 2A (Homo sapiens) (P28223 whole entry, looked up): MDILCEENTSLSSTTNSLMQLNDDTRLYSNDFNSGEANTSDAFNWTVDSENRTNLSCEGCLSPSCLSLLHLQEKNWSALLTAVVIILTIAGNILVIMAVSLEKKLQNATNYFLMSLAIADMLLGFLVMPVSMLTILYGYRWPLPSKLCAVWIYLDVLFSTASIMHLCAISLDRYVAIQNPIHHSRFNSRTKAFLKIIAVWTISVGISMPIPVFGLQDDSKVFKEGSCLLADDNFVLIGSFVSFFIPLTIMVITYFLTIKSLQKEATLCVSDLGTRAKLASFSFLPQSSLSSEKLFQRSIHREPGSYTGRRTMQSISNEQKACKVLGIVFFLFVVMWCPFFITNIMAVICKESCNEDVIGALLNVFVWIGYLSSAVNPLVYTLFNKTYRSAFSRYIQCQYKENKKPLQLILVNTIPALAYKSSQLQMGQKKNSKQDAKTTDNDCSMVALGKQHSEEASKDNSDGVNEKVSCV
How it was run: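 CHO cells stably expressing human HTR2A were plated for 18 h at 37 C, then loaded with calcium dye for 1 h. Compounds were preincubated 5 min at room temperature before DOI (4 nM solution) was added. Kinetic fluorescence was read for 3 min.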

[9] = target: 5-hydroxytryptamine receptor 2A (Homo sapiens) (UniProt P28223); assay: 5-hydroxytryptamine receptor 2A (HTR2A) small molecule agonists, cell-based qHTS assay (AID 1963587); also: nearly all actives have a fitted effect of over 30% in size
How it was run: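 Kinetic calcium-flux fluorescence (2 min, 1 sec intervals) after compound addition in agonist mode. HTR2A-CHO cells were cultured 18 h, then dye-loaded 1 h at 37 C.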

[10] = target: Muscarinic acetylcholine receptor M1 (Homo sapiens) (UniProt P11229); assay: Cholinergic receptor muscarinic 1 (CHRM1) small molecule antagonists, cell-based qHTS assay (AID 1963588); also: nearly all actives have a fitted effect of over 40% in size
Sequence of Muscarinic acetylcholine receptor M1 (Homo sapiens) (P11229 whole entry, looked up): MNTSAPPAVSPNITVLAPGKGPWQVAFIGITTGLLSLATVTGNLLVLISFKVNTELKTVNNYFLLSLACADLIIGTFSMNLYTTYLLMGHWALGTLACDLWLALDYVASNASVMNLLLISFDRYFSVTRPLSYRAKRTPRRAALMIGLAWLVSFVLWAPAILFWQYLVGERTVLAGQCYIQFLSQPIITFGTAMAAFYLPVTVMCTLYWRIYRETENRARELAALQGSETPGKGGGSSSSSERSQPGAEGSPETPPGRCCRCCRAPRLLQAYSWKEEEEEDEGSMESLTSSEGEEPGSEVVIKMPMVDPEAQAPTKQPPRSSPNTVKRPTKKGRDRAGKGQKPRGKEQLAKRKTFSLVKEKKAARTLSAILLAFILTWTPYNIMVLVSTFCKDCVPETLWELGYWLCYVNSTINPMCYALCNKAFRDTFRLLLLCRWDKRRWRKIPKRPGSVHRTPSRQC
How it was run: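 Compounds were tested at 15 concentrations in three independent runs. Dye-loaded CHRM1-CHO cells were exposed 5 min at room temperature before stimulation by acetylcholine added at 50nM. Intracellular calcium was read kinetically on FDSS for 3 min.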

[11] = target: Muscarinic acetylcholine receptor M1 (Homo sapiens) (UniProt P11229); assay: Cholinergic receptor muscarinic 1 (CHRM1) small molecule agonists, cell-based qHTS assay (AID 1963589); also: nearly all actives have a fitted effect of over 35% in size
How it was run: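 Kinetic fluorescence (1 s intervals) of calcium-sensitive dye in human M1 CHO cells after compound addition; cells pre-incubated 18 h at 37 C/5% CO2 and dye-loaded 1 h.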

[12] = cAMP Responsive Elements (CRE) small molecule agonists, cell-based qHTS assay (AID 1963590)
How it was run: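 Test agents in DMSO were incubated 3 h at 37 C/5% CO2 with CRE-bla HEK 293T cells seeded 18 h earlier; LiveBLAzer B/G FRET substrate was added and read after 2 h at room temperature.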

[13] = target: Beta-2 adrenergic receptor (Homo sapiens) (UniProt P07550); assay: Adrenergic beta2 receptor (ADRB2) small molecule antagonists, cell-based qHTS assay (AID 1963592); also: series mostly up to about 92 µM; nearly all actives have a fitted effect of over 50% in size
Sequence of Beta-2 adrenergic receptor (Homo sapiens) (P07550 whole entry, looked up): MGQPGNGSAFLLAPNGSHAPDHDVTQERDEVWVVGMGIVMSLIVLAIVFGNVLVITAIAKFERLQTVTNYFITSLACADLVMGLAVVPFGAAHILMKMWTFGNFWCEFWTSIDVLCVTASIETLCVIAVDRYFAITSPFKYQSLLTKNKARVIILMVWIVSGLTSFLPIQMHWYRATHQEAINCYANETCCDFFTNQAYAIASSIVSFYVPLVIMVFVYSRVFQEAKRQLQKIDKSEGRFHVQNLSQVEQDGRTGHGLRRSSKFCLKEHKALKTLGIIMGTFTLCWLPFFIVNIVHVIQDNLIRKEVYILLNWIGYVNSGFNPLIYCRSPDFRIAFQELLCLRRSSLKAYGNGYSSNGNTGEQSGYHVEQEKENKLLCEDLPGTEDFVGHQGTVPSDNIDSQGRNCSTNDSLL
How it was run: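 Assay format: CHO-ADRB2 cells, 18-20hr seeding at 37C/5% CO2, then compound plus 1nM isoproterenol agonist mix for 0.5hr RT. Homogeneous time-resolved fluorescence cAMP detection after 1hr, expressed as 665/615 nm ratio.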

[14] = target: Beta-2 adrenergic receptor (Homo sapiens) (UniProt P07550); assay: Adrenergic beta2 receptor (ADRB2) small molecule agonists, cell-based qHTS assay (AID 1963593);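 also: CHO cells stably overexpressing human ADRB2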
How it was run: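 CHO cells stably over-expressing ADRB2 were plated overnight at 37C, then dosed with compounds plus a stimulation mix containing 100uM IBMX and 25uM Ro-20-1724 for 0.5hr at room temperature. cAMP was measured by HTRF competition, 1hr.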

[15] = target: D(2) dopamine receptor (Homo sapiens) (UniProt P14416); assay: Dopamine D2 receptor (DRD2) small molecule antagonists, cell-based qHTS assay (AID 1963595; active = well fitted inhibition curve with a large enough effect in the signal ratio in the repeat runs, with a control signal flat; the % refers to the signal ratio)
Sequence of D(2) dopamine receptor (Homo sapiens) (P14416 whole entry, looked up): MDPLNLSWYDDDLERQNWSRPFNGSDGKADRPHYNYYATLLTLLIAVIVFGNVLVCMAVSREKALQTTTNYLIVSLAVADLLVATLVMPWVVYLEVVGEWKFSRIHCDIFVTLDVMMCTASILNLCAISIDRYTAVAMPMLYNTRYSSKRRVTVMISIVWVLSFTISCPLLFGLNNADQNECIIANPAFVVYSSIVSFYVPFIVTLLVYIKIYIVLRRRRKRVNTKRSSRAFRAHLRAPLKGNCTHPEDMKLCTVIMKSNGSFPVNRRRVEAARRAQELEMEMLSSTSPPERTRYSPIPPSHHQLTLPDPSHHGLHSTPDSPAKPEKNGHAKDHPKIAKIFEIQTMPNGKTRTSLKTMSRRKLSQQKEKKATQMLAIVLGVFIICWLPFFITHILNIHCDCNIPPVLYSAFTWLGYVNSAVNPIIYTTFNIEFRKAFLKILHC
How it was run: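 Human DRD2 antagonist qHTS measuring cAMP by HTRF. The cells are exposed to compound for 10 min, then to NKH477 (200 nM) and quinpirole (12 nM) for 30 min at RT, with Ro20-1724 (0.1 mM) present throughout.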

[16] = p53 small molecule agonists, cell-based qHTS assay with rat liver microsomes: qHTS cell viability counter screen (AID 1963580); also: nearly all actives have a fitted effect of over 45% in size
How it was run: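 Rat liver microsome (0.5 mg/mL final) and NADPH (0.5 mg/mL final) co-incubation with compounds for 16 h at 37 C on HCT-116 p53RE-bla cells; cytotoxicity taken from intracellular ATP luminescence.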

[17] = cAMP Responsive Elements (CRE) small molecule antagonists, cell-based qHTS assay (AID 1963591; active = well fitted inhibition curve with a large enough effect in the signal ratio in the repeat runs, not every such curve was filed as active; the % refers to the signal ratio)
How it was run: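 Reporter line CRE-bla HEK 293T in dialyzed-FBS DMEM; cells preincubated 18 h, treated 3 h with compound plus NKH477 (0.25 uM final); LiveBLAzer FRET, 2 h RT.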

[18] = target: D(2) dopamine receptor (Homo sapiens) (UniProt P14416); assay: Dopamine D2 receptor (DRD2) small molecule agonists, cell-based qHTS assay (AID 1963594); also: nearly all actives have a fitted effect of over 35% in size
How it was run: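 cAMP accumulation in DRD2-HEK293 cells measured by HTRF after 1 h detection; compounds added 10 min before NKH477 (200nM […]) forskolin-analogue stimulation, 30 min at room temperature, with Ro20-1724 present at 0.1 mM final.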

Measured: Potency

CC(C)[C@]12CC(=O)[C@H](C)[C@H]1C2
not listed: [16] | [17] | [18]
inactive: all other assays above

CCOC(=O)Cc1ccccc1
not listed: [6] | [12] | [14]
inactive: all other assays above

CNC(=O)/C=C(\C)OP(=O)(OC)OC
not listed: [6] | [12] | [14]
inactive: all other assays above

Fc1cccc(Cl)c1CCl
not listed: [6] | [9] | [14] | [18]
inactive: all other assays above

CCC(C)(C)O
not listed: [7] | [16]
inactive: all other assays above

CN(C)C1CCCCC1
not listed: [14] | [16]
inactive: all other assays above
